An excerpt weighted towards active compounds, which were near 10% of everything screened.
Lamin A splicing – qHTS Assay for Modulators of Lamin A Splicing. AID 1487, 2009. HeLa LMNA splicing GFP/RFP minigene ratio, 48 h. Potency, µM (top dose mostly 46.1 µM), for inactives: at the top dose ratio change, negative = inhibition, hits mostly inhibitors. 0.01% of 200,000 active; active = well fitted inhibition curve with a large enough effect in the signal ratio, with a control signal flat, not every such curve was filed as active; inconclusive = small, poorly fitted or top-dose-only effect, or effect the other way, or a change in a side signal; the % refers to the signal ratio; note: potency is the fitted concentration of half-maximal effect
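Read-out is the ratio of GFP to DsRed2 object intensity, acquired by 488 nm laser-scanning cytometry on HeLa lamin A-EGFP minigene reporter cells. Compound incubation 48 hrs at 37 °C in Opti-MEM with 2% FBS; DMSO 0.5% final.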
HPGD block – qHTS Assay for Inhibitors of HPGD (15-Hydroxyprostaglandin Dehydrogenase); 15-hydroxyprostaglandin dehydrogenase [NAD(+)] (Homo sapiens), P15428; purified HPGD, NADH fluorescence kinetic, PGE2 substrate; Potency, µM, without a hit: at the top dose activity change, negative = inhibition, actives largely listed as inhibitors; 4.3% of 150,000 active; note: potency is the fitted concentration of half-maximal effect
Target sequence (P15428 whole entry, looked up): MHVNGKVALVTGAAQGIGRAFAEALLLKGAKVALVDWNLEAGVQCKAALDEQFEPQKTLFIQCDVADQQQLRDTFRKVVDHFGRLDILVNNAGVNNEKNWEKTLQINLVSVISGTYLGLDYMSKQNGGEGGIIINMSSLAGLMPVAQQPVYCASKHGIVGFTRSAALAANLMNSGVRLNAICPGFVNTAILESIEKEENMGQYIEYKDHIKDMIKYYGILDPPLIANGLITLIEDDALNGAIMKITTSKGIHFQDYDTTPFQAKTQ
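20 nM HPGD preincubated 15 min at room temperature with compound in 50 mM Tris-HCl pH 8, 0.01% Tween 20. Started with 1 mM NAD+ and 30 uM prostaglandin E2; NADH fluorescence (360/450 nm) read 5 times over 30-s intervals, last minus first.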
KinaseGlo FLuc – Counterscreen for Luciferase (Kinase-Glo TM) Inhibition; Luciferin 4-monooxygenase (Photuris pensylvanica), Q27757; Kinase-Glo luciferase, ATP luminescence, 8 min; 0.28% of 200,000 active; Potency, µM (top dose mostly 38.3 µM), without a hit: at the highest dose activity change, negative = inhibition, most hits filed as inhibitors; active = well fitted inhibition curve with a large enough effect; inconclusive = small, poorly fitted or top-dose-only effect; note: potency is the fitted concentration of half-maximal effect; nearly all actives have a fitted effect of over 60% in size
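Recombinant Kinase-Glo luciferase, 10 uM ATP (linear range), luciferin; imidazole pH 7.2 / KCl / MgCl2 / Tween / BSA buffer; 8 min RT; luminescence.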
ALDH1A1 block – qHTS Assay for Inhibitors of Aldehyde Dehydrogenase 1 (ALDH1A1); Potency, µM (titrated, usually from 75.3 µM), for inactives: at the highest dose activity, negative = inhibition, actives largely listed as inhibitors; AID 1030, 2008; Purified ALDH1A1, NADH fluorescence, propionaldehyde substrate; 7.3% of 220,000 active; Aldehyde dehydrogenase 1A1 (Homo sapiens), P00352;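 note: potency is the fitted concentration of half-maximal effect; plate controls were no enzyme wells and a reference inhibitor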
PNC assembly inh – High Content Assay for Compounds that inhibit the Assembly of the Perinucleolar Compartment | 3.1% of 140,000 active | activity change (PNC), negative = inhibition, % at 10 µM | PC3M PTB-GFP, PNC prevalence imaging, 16 h; hits give low values;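 active = readout at or below -70, meaning at least 70% loss of cells showing the perinucleolar compartment, a nuclear body marking cancer cells; inconclusive = readout between -30 and a set limit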;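 note: plate controls were DMSO wells for no effect and camptothecin positive control wells for full effect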
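Read-out is percentage of cells bearing a perinucleolar compartment, from automated 20x imaging of fixed, Hoechst-stained PC3M PTB-GFP cells. Cells were seeded 4 h, then exposed 16 h to compound (23 nl of library stock) in duplicate plates.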
Starred values were filed as active, the others as inactive; ? = inconclusive; / = no result given; [ ] = another dose, or the depositor's remark. Unless noted, calls come from the whole dose curve; as a rule, active = well fitted inhibition curve with a large enough effect (not every such curve was filed as active); inconclusive = small, poorly fitted or top-dose-only effect, or another doubt; inactive = no such curve, though single readings can be large or run the other way. Unless noted, % is set by controls: 0 for no effect and ±100 for the full control effect.

SMILES	Lamin A splicing	HPGD block	KinaseGlo FLuc	ALDH1A1 block	PNC assembly inh
CC(NC(=O)CCSCCC(=O)NC(C)c1ccccc1)c1ccccc1 (stereo not given)	5%	-13%	14%	-2%	?
CC[C@@](N)(C(=O)O)c1ccc(C(=O)O)cc1	/	0%	-4%	7%	/
CCCC(=O)Nc1ccc2nc(SCCOc3ccccc3)sc2c1	13%[46 µM]	/	/	/	/
O=C(O)CSc1nc2c(cnn2-c2ccccc2)c(=O)n1-c1ccc(Br)cc1	-6%	14µM*	-2%	-6%	54
COc1ccccc1N1CCN(C(c2cc3ccc(C)cc3[nH]c2=O)c2nnnn2C2CCCC2)CC1 (stereo not given)	5%	-15%	1%	25µM*	?
COC1C(O)C(CO)OC1n1cnc2c(=O)[nH]c(N)nc21 (stereo not given)	-2%	-11%	-2%	6%	/
O=C1CC(SCc2nc3ccccc3[nH]2)C(=O)N1c1cccc(Cl)c1 (stereo not given)	30%	-19%	3%	11µM*	?
CCc1nnc(NC(=O)c2ccc3ccccc3n2)s1	/	/	?	18µM*	/
COc1ccc(N2CCN(C(=O)/C=C/c3ccco3)CC2)cc1	?	/	-4%	22µM*	/
Cc1ccccc1OCC(=O)NC(=S)Nc1ccc(N2CCOCC2)c(Cl)c1	-5%	-26%	0%	?	-19
O=C(NCc1ccc2c(c1)OCO2)C1CC(c2cccc(Br)c2)=NO1 (stereo not given)	10%	-15%	0%	-3%	2
COCCNS(=O)(=O)c1ccc(-c2ccc(S(=O)(=O)NCCOC)cc2)cc1	?	11µM*	-1%	?	0
Cc1ccccc1OCc1ccc(-c2nc(C#N)c(N3CCN(c4ccccc4)CC3)o2)o1	-7%[46 µM]	/	/	/	/
N#CCCCSc1nnnn1-c1cccc(Cl)c1	5%	-16%	2%	-7%	?
CCN(c1ccccc1)S(=O)(=O)c1c(-c2ccc(C)cc2)csc1C(=O)OC	-20%[46 µM]	/	/	/	/
Cc1ccc(S(=O)(=O)NC(=O)CSc2nc3ccccc3s2)cc1	3%	-12%	-1%	-2%	18
Cc1ccc(S(=O)(=O)N/N=C\c2cccnc2)cc1	?	-15%	1%	?	-88*
CCCC/C=C/C(NC(=O)C(C)(C)C)c1ccccc1 (stereo not given)	/	-1%	-3%	4%	/
O=C(c1ccccc1)N1CCN(c2nc3ccc([N+](=O)[O-])cc3s2)CC1	/	/	1%	10µM*	/
CCOC(=O)C1CCN(C2CC(=O)N(c3ccc(OCC)cc3)C2=O)CC1 (stereo not given)	?	4%	0%	28µM*	?
O=c1c(-c2ccc(F)cc2)nc2cnc(Nc3ccccc3)nc2n1Cc1cccs1	/	-3%	-4%	192%	/
CCCCC/C=C\C/C=C\C/C=C\C/C=C\CCCCCC(=O)NCCCC(=O)O	/	-4%	0%	-6%	/
Cc1ccc(-n2ncc(C(=O)Nc3ccc4c(c3)OCO4)c2C2CCN(C(=O)OC(C)(C)C)CC2)c(C)c1	-14%[46 µM]	/	/	/	/
CN1CCc2cc3c(cc2C(=O)Cc2ccc4c(c2C1)OCO4)OCO3	/	-8%	2%	-2%	/
Cc1[nH]c2ccccc2c1C1C(c2ccccc2)=NN=C(C(C)C)N1O (stereo not given)	5%	-17%	4%	-11%	-103*
SMILES	Lamin A splicing	HPGD block	KinaseGlo FLuc	ALDH1A1 block	PNC assembly inh
COC(=O)C/C=C1\c2ccccc2[C@H](OC)[C@H]1C	/	/	/	7%[13.5 µM]	/
COn1c(-c2ccccc2)nc2c1CCc1nonc1-2	5%	-23%	-2%	7.9µM*	-25
CC(C)(C)c1ccc(S(=O)(=O)/C=C/C#N)cc1	?	10µM*	-3%	0.11µM*	/
CC1(C)CC(=O)C(C=NCCCO)=C(O)C1	0%	-4%	1%	-5%	-87*
Cc1cccn2c(=O)c(/C=C(\C#N)C(=O)NCc3ccco3)c(N3CCC(C(N)=O)CC3)nc12	-10%	-30%	3%	?	7
NC(=S)c1ncc(C(F)(F)F)cc1Cl	/	/	/	28µM*	/
COc1ccc(OCc2n[nH]c(=S)o2)cc1	7%	?	-13%	10µM*	?
C=CCN1C(=O)C(CC(=O)O)SC1=Nc1ccc(N=Nc2ccccc2)cc1 (stereo not given)	/	/	/	-13%	/
O=C(Nc1ccc(OC(=O)c2ccco2)cc1)c1ccco1	-7%	-23%	13µM*	3%	146
COCCCNC(=O)C1CCN(Cc2cc3ccccc3n2Cc2cccc(C)c2)CC1	-16%[46 µM]	/	/	/	/
COc1ccc2nc(NC(=O)c3cccc(OCc4c(C)noc4C)c3)sc2c1	?	?	-9%	?	-91*
CCNc1ncc2ncc(=O)n(CCOC)c2n1	-5%	/	/	?	/
CCCn1c(-c2ccc(F)cc2)nc2c(NCCN3CCSCC3)nc(C)nc21	/	-6%	-1%	?	/
CCc1ccc2[nH]c(=O)c(CN(Cc3ccc4c(c3)OCO4)Cc3nnnn3C3CCCC3)cc2c1	-14%	-29%	1%	?	42
COc1ccc2cc(C(c3nnnn3CCc3ccccc3)N3CCCC(C)C3)c(=O)[nH]c2c1 (stereo not given)	0%	-9%	-2%	32µM*	11
Cc1cc(C(=O)Nc2ccccc2)oc1C	-1%	?	13µM*	?	44
CCCn1c(SCC(=O)Nc2sc(C)c(C)c2C#N)nnc1C(C)C	-6%	/	/	2.8µM*	?
COc1ccc(C2CC(C)(c3ccc(OC)cc3OC)Nc3ccccc3N2)c(OC)c1 (stereo not given)	?	/	-24%	?	/
COc1cccc(N2CCN(S(=O)(=O)c3cc(-c4cc(C)no4)ccc3C)CC2)c1	-6%[46 µM]	/	/	/	/
Cc1ccc(S(=O)(=O)N2c3ccccc3NC(=O)C2CC(=O)Nc2ccccc2)cc1 (stereo not given)	-2%	-8%	-1%	20µM*	11
CCOC(=O)c1cc(NC(=O)CSCCO)ccc1Cl	1%	-4%	2%	22µM*	35
CN(C(=O)COC(=O)CNC(=O)C12CC3CC(CC(C3)C1)C2)C1CCS(=O)(=O)C1 (stereo not given)	1%	-10%	-3%	-8%	-121*
COc1ccc(N(C)C(=O)c2cc3c(Cl)nc4ccccc4c3s2)cc1	?	16µM*	3%	-6%	?
CCOC(=O)N1CCN(c2ccccc2OC)CC1	/	/	/	0%	/
O=C(NC1=NCCS1)c1ccc(N2CCCC2=O)cc1	3%[46 µM]	/	-1%	8%	/
SMILES	Lamin A splicing	HPGD block	KinaseGlo FLuc	ALDH1A1 block	PNC assembly inh
CC1=C(/C=C/C(C)=C/C=C/C(C)=C\C=O)C(C)(C)CCC1	/	-6%	/	?	/
CCCSc1ccc2nc(-c3ccccc3)cn2c1	?	?	10µM*	?	-4
Clc1cccc(Cl)c1/C=N\Nc1nccs1	11%	7.9µM*	-3%	?	?
O=C(NCCc1ccccc1)C1CCN(S(=O)(=O)c2ccc(-n3cnnn3)cc2)CC1	8%	-6%	0%	14µM*	38
COc1cccc(Cn2c(=O)cnc3cnc(OC)nc32)c1	-4%	/	/	-7%	/
Cc1cc(C(=O)N2CCCC(CNS(=O)(=O)c3cccs3)C2)nn1C (stereo not given)	?	/	1%	18µM*	/
